Potency and outcome data for 31 compounds are collected here from PubChem BioAssay (Tox21).

Experiment [1] deals with Peroxisome proliferator-activated receptor delta (Homo sapiens) (UniProt Q03181). Nature of the experiment: qHTS assay to identify small molecule agonists of the peroxisome proliferator-activated receptor delta (PPARd) signaling pathway (AID 743212; calls by dose curve). A digest of the protocol: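 Quantitative high-throughput agonist screen in a HEK293H beta-lactamase reporter line under UAS control. Compounds in DMSO, at 37 C. Fluorescence read after 2 h with FRET substrate at room temperature.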
Peroxisome proliferator-activated receptor delta (Homo sapiens), sequence (Q03181 whole entry, looked up): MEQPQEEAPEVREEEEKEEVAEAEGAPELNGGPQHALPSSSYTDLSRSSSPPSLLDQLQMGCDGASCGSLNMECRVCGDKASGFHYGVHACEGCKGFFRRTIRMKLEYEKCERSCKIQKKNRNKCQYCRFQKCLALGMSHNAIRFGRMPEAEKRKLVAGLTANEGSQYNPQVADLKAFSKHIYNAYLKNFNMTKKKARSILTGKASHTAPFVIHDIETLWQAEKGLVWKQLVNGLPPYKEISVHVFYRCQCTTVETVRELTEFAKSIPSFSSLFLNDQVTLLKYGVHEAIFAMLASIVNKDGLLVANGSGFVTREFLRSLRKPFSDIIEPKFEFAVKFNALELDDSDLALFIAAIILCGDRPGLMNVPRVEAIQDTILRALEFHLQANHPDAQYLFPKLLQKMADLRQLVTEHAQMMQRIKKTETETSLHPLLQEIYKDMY
A general note: Quantitative high-throughput screening tests each substance at several concentrations.

Experiment [2] is described as follows: qHTS assay to identify small molecule antagonists of the peroxisome proliferator-activated receptor delta (PPARd) signaling pathway - cell viability counter screen (AID 743213). Note: nearly all actives have a fitted effect of over 50% in size. A digest of the protocol: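 Agonist-stimulated (L165041, 300 nM final) HEK293H PPARd UAS-bla cells are exposed to compounds for 17 h at 37 C, and ATP-based luminescence (CellTiter-Glo) from the same wells reports cytotoxicity.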

Experiment [3] is described as follows: qHTS assay to identify small molecule agonists of the farnesoid-X-receptor (FXR) signaling pathway - cell viability counter screen (AID 743218). Note: nearly all actives have a fitted effect of over 45% in size. Note: potency is the fitted concentration of half-maximal effect. A digest of the protocol: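 Parallel cytotoxicity test: compound-treated (16 h, 37 C) HEK 293T FXR-bla reporter cells were lysed with CellTiter-Glo and luminescence recorded.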
Experiment [4] is described as follows: qHTS assay to identify small molecule antagonists of the farnesoid-X-receptor (FXR) signaling pathway - cell viability counter screen (AID 743221; active = well fitted cell-killing curve with a large enough effect in the repeat runs, not every such curve was filed as active; note: nearly all actives have a fitted effect of over 50% in size). A digest of the protocol:
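HEK 293T FXR-bla cells, 5 h pre-incubation; compound + CDCA 50 uM final, 16 h, 37 C; beta-lactamase FRET read first, then CellTiter-Glo luminescence, 30 min RT.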

Experiment [5] concerns the target Vitamin D3 receptor (Homo sapiens) (UniProt P11473). As to the kind of experiment: qHTS assay to identify small molecule agonists of the vitamin D receptor (VDR) signaling pathway (AID 743222; calls by dose curve). A digest of the protocol:
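In VDR-bla cells, compound-induced beta-lactamase expression is quantified by FRET substrate fluorescence. Treatment lasts 16 h at 37C; substrate develops 2 h at room temperature.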

Experiment [6] shares this target. As to the kind of experiment: qHTS assay to identify small molecule antagonists of the vitamin D receptor (VDR) signaling pathway (AID 743223; active = well fitted inhibition curve with a large enough effect in the signal ratio in the repeat runs, not every such curve was filed as active; the % refers to the signal ratio). A digest of the protocol:
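Beta-lactamase reporter read-out: FRET substrate fluorescence after 2 h at room temperature, following 16 h exposure of VDR-bla cells to test compound plus 3 nM (final) 1alpha,25-dihydroxyvitamin D3 agonist at 37C.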

Experiment [7] is described as follows: qHTS assay to identify small molecule agonists of the vitamin D receptor (VDR) signaling pathway - cell viability counter screen (AID 743224). Note: series mostly up to about 63 µM; nearly all actives have a fitted effect of over 50% in size. The gist of the method: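 Plated VDR-bla cells (4 h, 37C) received compound, incubated 16 h, then LiveBLAzer substrate 2 h RT; CellTiter-Glo added afterwards, luminescence read at 30 min.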
In experiment [8] the target is Bile acid receptor (Homo sapiens) (UniProt Q96RI1). Nature of the experiment: qHTS assay to identify small molecule antagonists of the farnesoid-X-receptor (FXR) signaling pathway (AID 743217; active = well fitted inhibition curve with a large enough effect in the signal ratio in the repeat runs, not every such curve was filed as active; the % refers to the signal ratio). A digest of the protocol:
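GeneBLAzer FXR-UAS-bla HEK 293T, CDCA-stimulated (50 uM final). Compound treatment 16 h, 37 °C. Detection: beta-lactamase cleavage of B/G FRET substrate, fluorescence.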

For experiment [9] the target is unchanged. Nature of the experiment: qHTS assay to identify small molecule agonists of the farnesoid-X-receptor (FXR) signaling pathway (AID 743220; active = well fitted activation curve with a large enough effect in the signal ratio in the repeat runs, not every such curve was filed as active; the % refers to the signal ratio). The gist of the method:
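Beta-lactamase reporter under UAS control in GeneBLAzer FXR HEK 293T cells (5000/well) measured with LiveBLAzer FRET substrate after 2 h at room temperature. Compound exposure lasted 16 h at 37C.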

In experiment [10] the target is Peroxisome proliferator-activated receptor delta (Homo sapiens) (UniProt Q03181). Nature of the experiment: qHTS assay to identify small molecule antagonists of the peroxisome proliferator-activated receptor delta (PPARd) signaling pathway (AID 743215; active = well fitted inhibition curve with a large enough effect in the signal ratio in the repeat runs, not every such curve was filed as active; the % refers to the signal ratio; note: series mostly up to about 62 µM). The gist of the method:
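HEK293H UAS-bla, PPARd; agonist L165041 300 nM final with cpd in DMSO; 37 C 17 h; FRET substrate, RT 2 h; fluorescence intensity.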

Inconclusive results are not listed. Values without a mark were called inactive. Calls of active or inactive are those of the source. Unless noted, calls come from the whole dose curve; as a rule, active = well fitted curve in the direction sought with a large enough effect in the repeat runs; inconclusive = weak or mixed curves; inactive = no such curve, though single readings can be large; an effect the other way counts as inactive or inconclusive.

Vitamin D3 receptor (Homo sapiens), sequence (P11473 whole entry, looked up): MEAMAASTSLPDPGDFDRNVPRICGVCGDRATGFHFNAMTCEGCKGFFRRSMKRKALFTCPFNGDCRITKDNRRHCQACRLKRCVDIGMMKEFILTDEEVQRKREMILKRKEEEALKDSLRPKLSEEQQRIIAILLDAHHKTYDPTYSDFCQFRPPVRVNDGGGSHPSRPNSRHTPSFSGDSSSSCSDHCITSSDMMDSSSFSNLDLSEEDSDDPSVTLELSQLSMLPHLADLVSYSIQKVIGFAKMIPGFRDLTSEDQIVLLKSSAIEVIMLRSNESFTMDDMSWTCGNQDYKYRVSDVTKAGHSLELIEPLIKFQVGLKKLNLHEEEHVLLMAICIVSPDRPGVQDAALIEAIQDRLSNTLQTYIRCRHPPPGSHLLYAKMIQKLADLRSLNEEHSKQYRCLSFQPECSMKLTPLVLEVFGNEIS
Bile acid receptor (Homo sapiens), sequence (Q96RI1 whole entry, looked up): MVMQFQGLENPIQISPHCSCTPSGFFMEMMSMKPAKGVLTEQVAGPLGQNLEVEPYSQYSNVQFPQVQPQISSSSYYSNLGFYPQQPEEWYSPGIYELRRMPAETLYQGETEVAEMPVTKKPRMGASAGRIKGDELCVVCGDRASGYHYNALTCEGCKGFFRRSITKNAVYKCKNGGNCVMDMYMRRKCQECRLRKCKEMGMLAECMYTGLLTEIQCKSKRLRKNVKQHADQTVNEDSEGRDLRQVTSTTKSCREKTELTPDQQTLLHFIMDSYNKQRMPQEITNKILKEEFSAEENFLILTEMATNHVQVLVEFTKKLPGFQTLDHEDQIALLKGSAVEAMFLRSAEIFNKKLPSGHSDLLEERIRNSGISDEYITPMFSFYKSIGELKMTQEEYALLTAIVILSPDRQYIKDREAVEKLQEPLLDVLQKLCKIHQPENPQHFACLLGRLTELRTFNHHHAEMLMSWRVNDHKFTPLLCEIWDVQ

Regarding `CCCCCCCCCCCCSC#N`, the Potency entry in experiment [1], in [2], in experiment [3] and in experiment [4] was “inactive” in each case. The call in experiment [5], in [6] and in experiment [7] was inactive.
For `Cc1cc(C)n(CO)n1`, the Potency result in experiment [1], in experiment [2], in [3] and in [4] was “inactive” each time. Also, the compound was called inactive in experiment [8] and in experiment [9].
On to `COc1ccc(CN(CCN(C)C)c2ncccn2)cc1`, for which the Potency result in [1], in experiment [2] and in [3] was “inactive” in each case. Moreover, the compound was called inactive in [8], in [9], in experiment [5], in experiment [6] and in experiment [7].
For the compound `CC(C)Cc1nccs1`, the Potency result in experiment [1], in experiment [2], in experiment [3] and in [4] was “inactive” each time. Also, the result in experiment [8], in [9], in experiment [5] and in [6] was inactive.
In the case of `CCCCCCCCS`, the Potency entry in [1], in [2], in experiment [3] and in [4] was “inactive” each time. Besides, the call in [9], in [5], in [6] and in experiment [7] was inactive.
Take `COC(=O)/C=C/C(C)=C\C=C\C(C)=C\C=C\C=C(C)\C=C\C=C(C)\C=C\C(=O)O`: the Potency result in experiment [1], in experiment [2], in experiment [3] and in [4] was “inactive” each time. Moreover, the call in experiment [9], in [5], in experiment [6] and in experiment [7] was inactive.
Regarding `O=C(c1ccc(Cl)cc1)c1ccc(Cl)cc1`, the Potency entry in experiment [1], in [2], in experiment [3] and in [4] was “inactive” each time. For the same compound, the outcome in experiment [5], in experiment [6] and in experiment [7] was inactive.
On to `C=CC(O)CCCCC` (configuration not stated), for which the Potency result in [1], in experiment [2] and in experiment [3] was “inactive” each time. The call in experiment [8], in [9], in [5] and in experiment [7] was inactive.
As to `O=P(c1ccccc1)(c1ccccc1)c1ccccc1`, the Potency entry in [1], in experiment [2], in experiment [3] and in experiment [4] was “inactive” in each case. Also, the result in experiment [9], in experiment [5], in experiment [6] and in [7] was inactive.
Consider `CCCCCCOC(=O)c1ccccc1`, for which the Potency result in experiment [1], in [2] and in [4] was “inactive” in each case. In addition, the Potency in [3] is 30.9 µM (active). Moreover, the compound was called inactive in [5] and in [6].
As for `O=[N+]([O-])c1ccc(Cl)cc1Cl`, the Potency entry in experiment [1], in experiment [2], in [3] and in experiment [4] was “inactive” throughout.
On to `C/C=C1\[C@H]2C=C(C)C[C@]1(N)c1ccc(=O)[nH]c1C2`, for which the Potency result in experiment [1], in [2], in experiment [3] and in experiment [4] was “inactive” in each case. The compound was called inactive in experiment [8], in experiment [9] and in [7].
Take `CC(=O)CC/C=C(\C)CC/C=C(\C)CC/C=C(\C)CCC=C(C)C`: the Potency entry in experiment [1], in experiment [2] and in [3] was “inactive” each time. In addition, the call in experiment [8], in experiment [9], in experiment [5], in experiment [6] and in experiment [7] was inactive.
Turning to `CC(C)(C)NCC(O)COc1ccc(NC(=O)NC2CCCCC2)cc1` (configuration not stated), the Potency entry in experiment [1], in experiment [2], in experiment [3] and in experiment [4] was “inactive” throughout. For the same compound, the result in experiment [8], in [9], in experiment [6] and in [7] was inactive.
Consider `C=C(C)C(=O)OCCCCCCCCCCOC(=O)C(=C)C`, for which the Potency entry in experiment [1], in experiment [2], in experiment [3] and in experiment [4] was “inactive” each time. The outcome in experiment [8], in experiment [9] and in experiment [6] was inactive.
On to `CCCCCCCCCCCC(=O)OCC`, for which the Potency result in experiment [1], in experiment [2], in experiment [3] and in experiment [4] was “inactive” in each case. The compound was classed as inactive in [5] and in experiment [6].
`C1=COCCC1`: the Potency result in experiment [1], in [2], in experiment [3] and in experiment [4] was “inactive” each time. The compound was classed as inactive in experiment [9], in experiment [5], in experiment [6] and in experiment [7].
For the compound `COc1ccc(/C(C)=C/C(=O)O)c(OC)c1`, the Potency entry in [1], in experiment [2], in experiment [3] and in experiment [4] was “inactive” in each case. Besides, the call in [5] and in experiment [6] was inactive.
In the case of `O=C(Nc1ccccc1)c1cc([N+](=O)[O-])ccc1Cl`, the Potency entry in experiment [1], in experiment [2], in experiment [3] and in experiment [4] was “inactive” in each case. The compound was classed as inactive in [9] and in experiment [7].
As to `Nc1ccc(F)cc1F`, the Potency entry in experiment [1], in experiment [2], in experiment [3] and in [4] was “inactive” in each case. In addition, the outcome in [5] and in [6] was inactive.
On to `Nc1ccc(C(=O)Oc2ccccc2)c(O)c1`, for which the Potency entry in experiment [1], in experiment [2], in [3] and in experiment [4] was “inactive” throughout. For the same compound, the outcome in experiment [8], in experiment [9], in experiment [5], in experiment [6] and in experiment [7] was inactive.
`CCC(=O)O[C@]1(C(=O)COC)[C@@H](C)C[C@H]2[C@@H]3CCC4=CC(=O)C=C[C@]4(C)C3(F)[C@@H](O)C[C@@]21C` (some centres not stated): the Potency result in experiment [1], in [2], in [3] and in [4] was “inactive” each time. For the same compound, the call in experiment [8], in [9], in experiment [5], in experiment [6] and in experiment [7] was inactive.
For `CC(C)NC(=O)c1ccccc1N`, the Potency entry in [1], in experiment [2], in experiment [3] and in experiment [4] was “inactive” in each case. Moreover, the outcome in experiment [9], in [6] and in experiment [7] was inactive.
Turning to `CCCCOc1ccc(N)cc1`, the Potency entry in experiment [1] and in experiment [2] was “inactive” throughout. The outcome in [8], in experiment [9], in experiment [5], in experiment [6] and in experiment [7] was inactive.
As to `CC(C)C/C=C(\C=O)c1ccccc1`, the Potency entry in experiment [1], in experiment [2] and in experiment [3] was “inactive” throughout. Moreover, the compound was classed as inactive in experiment [9], in experiment [5], in experiment [6] and in experiment [7].
As to `CCCN(C1CCN(C(=O)C2CCNCC2)CC1)[C@@H]1CCc2ccc(OC)cc2C1`, the Potency entry in experiment [1], in experiment [2] and in experiment [4] was “inactive” each time. Further, the compound was called inactive in [10], in experiment [6] and in [7].
For `O=C1OC(=O)C2CC=CCC12` (configuration not stated), the Potency entry in experiment [1] and in experiment [2] was “inactive” in each case. Besides, the compound was called inactive in experiment [10], in experiment [5], in experiment [6] and in experiment [7].
In the case of `CCOC(OCC)OCC`, the Potency result in experiment [1], in [2], in [3] and in experiment [4] was “inactive” in each case. Also, the result in [8], in [9], in [5], in experiment [6] and in experiment [7] was inactive.
Regarding `Nc1ccc(-c2ccc(F)cc2)cc1`, the Potency result in experiment [1], in [2] and in experiment [4] was “inactive” throughout. The result in experiment [9], in experiment [5] and in [7] was inactive.
With `O=C1c2ccccc2C(=O)C1c1ccc2ccccc2n1`, the Potency result in experiment [1], in experiment [2], in experiment [3] and in experiment [4] was “inactive” in each case. The call in [5], in experiment [6] and in [7] was inactive.
Regarding `O=C(O)c1ccc2c(c1)nc(C(=O)NC1CCN(C3CC3)CC1)n2Cc1cc(-c2ccc(Cl)s2)on1`, the Potency result in experiment [1], in [2] and in experiment [4] was “inactive” each time. In addition, the compound was classed as inactive in experiment [9] and in experiment [7].
